This note sets out measurements from PubChem BioAssay (NCATS).

Records with an inconclusive call do not appear. A call without a number means that no potency is given here. The source made the active and inactive calls. Calls follow the shape of the full dose curve.

A short description of this test: Cytotoxicity counterscreen for inhibitors of SARS-CoV-2 cell entry (AID 1645845). Also: nearly all actives have a fitted effect of over 50% in size. The note with it: cell viability (SARS-CoV-2 entry assay cells); series mostly up to 57.1 µM. The source says: Assay Provider: Wei Zheng, Ph.D.
National Center for Advancing Translational Sciences, National Institute of Health, Rockville, MD.
SARS-CoV-2 spike protein, within the viral envelope, mediates viral attachment and infection of host cells. The SARS-CoV-2 spike protein specifically binds to the host receptor ACE2 (Angiotensin-converting enzyme 2). This interaction promotes endocytosis of the viral particle, additional events lead to viral-host cell membrane fusion and release of the viral contents, allowing viral replication.
While SARS-CoV-2 requires BSL-3 facilities for live virus work, pseudo-typed partices (PP) that incorporate SARS-CoV-2 spike proteins without replication elements could facilitate studies on viral entry mechanisms in a BSL-2 setting. This PP cell entry assay could also enable screening of small molecule compound libraries in BSL-2 setting to identify inhibitors of SARS-CoV-2 cell entry. To eliminate false positive compounds, ATP content cytotoxicity assay was screened in the same cell line.
SEQUENCE No. (e.g., 1, 2, 3, etc.); […] (e.g., Cells, Incubation, Reagent, etc.); VALUE and DESCRIPTION.
1. Cells. Seed 1500 HEK293-ACE2 cells (Expi293F with stable expression of human ACE2) in 2 uL/well media (DMEM, 10% FBS, 1x L-glutamine, 1x Pen/Strep, 1 ug/ml puromycin) in white 1536-well assay plates (Greiner #782073).
2. Incubation. Incubate at 37 C with 5% CO2 overnight (~16 h).
3. Compounds. Dispense 23 nL/well compounds in DMSO via pin transfer.
4. Incubation. Incubate for 1 h at 37C 5% CO2.
5. Reagent. Dispense 2 uL/well of media (DMEM, 10% FBS, 1x L-glutamine, 1x Pen/Strep, 1 ug/ml puromycin).
6. Incubation. Incubate at for 48h at 37C 5% CO2
7. Reagent. Dispense 4 uL/well of ATPLite 1step luminescence assay reagent (PerkinElmer #6016739).
8. Incubation. Incubate for 15 min at room temperature.
9. Detection. Read luminescence signal (Viewlux plate reader, PerkinElmer). Data was normalized with wells containing cells as 100%, and wells without cells (media only control) as 0%.
In general terms: A counterscreen serves to expose hits that act by an unwanted route or on another target.
With `CC1(C)S[C@@H]2[C@H](NC(=O)C(c3ccccc3)S(=O)(=O)O)C(=O)N2[C@H]1C(=O)O` (stereo not given in full), the Potency result is “inactive”. As to `CC(C)(Sc1cc(C(C)(C)C)c(O)c(C(C)(C)C)c1)Sc1cc(C(C)(C)C)c(O)c(C(C)(C)C)c1`, the Potency entry was “inactive”. For `CO[C@H]1C[C@@H]2CC[C@@H](C)[C@@](O)(O2)C(=O)C(=O)N2CCCC[C@@H]2C(=O)O[C@H]([C@@H](C)C[C@@H]2CC[C@H](O)[C@H](OC)C2)CC(=O)[C@H](C)C=C(C)[C@@H](O)[C@@H](OC)C(=O)[C@H](C)C[C@H](C)C=CC=CC=C1C`, the Potency entry is “inactive”. Consider `COC(=O)[C@@H]1[C@H]2C[C@H]3c4[nH]c5ccccc5c4CCN3C[C@@H]2CC[C@@H]1O`, for which the Potency result is “inactive”. As to `CN1C[C@H](C(=O)N[C@]2(C)O[C@@]3(O)[C@@H]4CCCN4C(=O)[C@H](Cc4ccccc4)N3C2=O)C=C2c3cccc4[nH]cc(c34)C[C@H]21`, the Potency result was “inactive”. The entry for `CC(=O)[C@@]1(O)CC[C@H]2[C@@H]3C[C@H](C)C4=CC(=O)C=C[C@]4(C)[C@@]3(F)[C@@H](O)C[C@@]21C` is “inactive”; for `CCC[C@@H]1C[C@@H](C(=O)N[C@@H]([C@H]2O[C@H](SC)[C@H](O)[C@@H](O)[C@H]2O)[C@@H](C)O)N(C)C1` it is “inactive”.

Consider `Cc1nc2ccc(CN(C)c3ccc(C(=O)N[C@@H](CCC(=O)O)C(=O)O)s3)cc2c(=O)[nH]1`, for which the Potency result is “inactive”.

As for `O=C(Nc1ccc(Br)cc1)c1cc(Br)cc(Br)c1O`, the Potency result was “inactive”. As for `C[C@@H]1CC2=CC(=O)CC[C@@H]2[C@H]2CC[C@@]3(C)[C@@H](CC[C@]3(C)O)[C@@H]21`, the Potency result was “inactive”. In the case of `COc1ccccc1OCC(O)CO` (stereo not given), the Potency result was “inactive”. For the compound `CCCCCCCCCCC[C@@H](C[C@@H]1OC(=O)[C@H]1CCCCCC)OC(=O)[C@H](CC(C)C)NC=O`, the Potency entry is “inactive”. With `CCC(C)C(C)(COC(N)=O)COC(N)=O` (stereo not given), the Potency result was “inactive”. Turning to `NC(=O)c1ncn([C@@H]2O[C@H](CO)[C@@H](O)[C@H]2O)c1O`, the Potency entry was “inactive”. In the case of `NC(CS)C(=O)O` (stereo not given), the Potency result was “inactive”.

`C1COC(NC(C2CC2)C2CC2)=N1`: the Potency entry is “inactive”. In the case of `CN1C(=O)NC(=O)C(C)(C2=CCCCC2)C1=O` (stereo not given), the Potency result is “inactive”. As for `C[C@@H](N)[C@@H](O)c1ccccc1`, the Potency entry is “inactive”. The entry for `Cc1c(NC(=O)c2cccnc2)c(=O)n(-c2ccccc2)n1C` is “inactive”; for `CCCC(=O)OCOC(=O)C1=C(C)NC(C)=C(C(=O)OC)C1c1cccc(Cl)c1Cl` (stereo not given) it is “inactive”. Turning to `CCCCCCCCCCCCCCCCCCO`, the Potency result is “inactive”. `O=c1c(-c2ccc(O)cc2)coc2cc(O)cc(O)c12`: the Potency result is “inactive”. As to `CCOC(=O)C1=C[C@@H](OC(CC)CC)[C@H](NC(C)=O)[C@@H](N)C1`, the Potency entry was “inactive”. The entry for `CC(=O)[C@H]1CC[C@H]2[C@@H]3C=CC4=CC(=O)CC[C@@]4(C)[C@@H]3CC[C@]12C` is “inactive”; for `Nc1ccc(S(=O)(=O)Nc2ccnn2-c2ccccc2)cc1` it is “inactive”. Regarding `COc1ccc2cc([C@H](C)C(=O)O)ccc2c1`, the Potency entry was “inactive”.

For the compound `CN(C)CCc1c[nH]c2ccc(Cn3cncn3)cc12`, the Potency entry was “inactive”. The entry for `CS(=O)(=O)c1ccc([C@@H](O)[C@@H](CF)NC(=O)C(Cl)Cl)cc1` is “inactive”; for `CC(=O)N(CC(O)CO)c1c(I)c(C(=O)NCC(O)CO)c(I)c(C(=O)NCC(O)CO)c1I` (stereo not given) it is “inactive”. Consider `C[C@]12CC[C@@H]3c4ccc(OC(=O)N(CCCl)CCCl)cc4CC[C@H]3[C@@H]1CC[C@@H]2OP(=O)(O)O`, for which the Potency entry is “inactive”.

On to `COC(=O)N/N=C/c1c[n+]([O-])c2ccccc2[n+]1[O-]`, for which the Potency result was “inactive”. As to `C[C@@H]1[C@H](O)[C@@H](C)/C=C/C=C\C=C\C=C\C=C\C=C\C=C\[C@H](O[C@@H]2O[C@H](C)[C@@H](O)[C@H](N)[C@@H]2O)C[C@@H]2O[C@](O)(C[C@@H](O)C[C@@H](O)[C@H](O)CC[C@@H](O)C[C@@H](O)CC(=O)O[C@H]1C)C[C@H](O)[C@H]2C(=O)O` (stereo in doubt), the Potency entry is “inactive”. On to `CNC[C@H](O)[C@@H](O)[C@H](O)[C@H](O)CO`, for which the Potency entry is “inactive”. Take `CC(C)C[C@H](CN)CC(=O)O`: the Potency result was “inactive”. On to `C#C[C@]1(O)CC[C@H]2[C@@H]3CCC4=CC(=O)CC[C@@H]4[C@H]3CC[C@@]21CC`, for which the Potency result is “inactive”. Take `O=C(O)C(S)C(S)C(=O)O` (stereo not given): the Potency entry is “inactive”. On to `Cn1c(=O)c2[nH]c(Br)nc2n(C)c1=O`, for which the Potency result is “inactive”. Regarding `Cc1cc(C)nc(NS(=O)(=O)c2ccc(N)cc2)n1`, the Potency entry is “inactive”. Turning to `CN[C@@H]1[C@H](O)[C@H](NC)[C@H]2O[C@@]3(O)C(=O)C[C@@H](C)O[C@H]3O[C@@H]2[C@H]1O`, the Potency entry is “inactive”. `CC12CCC(CC1)C(C)(C)O2`: the Potency entry was “inactive”.
